# Bioassay records (PubChem)
# Sampled rows, rich in hits. Any-hit rate of the full collection: about 2.7%.
# MITF act: activators of MITF-driven TRPM1 promoter activity in SK-MEL-5 cells | SK-MEL-5 TRPM1-promoter luciferase, 24 h; % of positive control, neutral wells = 0 | activation, % at 12.5 µM | 300,000 tested, 0.75% active | AID 588334;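 active means mean activation of at least 80% with every replicate also reaching 80%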;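 further: 0% = neutral control wells and 100% = parthenolide positive control wells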
# Wnt bcat act: activators of Wnt/beta-catenin signaling. Wnt/beta-catenin reporter cell assay, activator, plate reader. activation, % at 9.35 µM. 300,000 tested, 1.2% active. AID 743398; in the data active means activation above about 30%, passing the limit was not always enough;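 further: 0% = neutral control wells and 100% = positive control wells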
# HIV Env fusion: inhibitors of HIV Env-mediated cell fusion; HeLa-JRFL Env/CEM21 cell fusion, luciferase; inhibition, % at 12.3 µM; 360,000 tested, 1.1% active; AID 651610;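 active means mean replicate inhibition score of at least 50 and every replicate individually at or above 50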;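 further: 0% = plate neutral controls and 100% = maraviroc near 300 nM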
# F508del corr: CFTR F508del correction in bronchial cells; CFBE cells, YFP halide quenching; stimulated with forskolin plus potentiator P3; % fluorescence drop versus neutral controls; activity (quench increase), % at 7.58 µM; 350,000 tested, 0.36% active;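 active means mean added fluorescence quench of at least 8% versus neutral control, with both replicates also reaching 8%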;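 further: cells transiently co-express mutant CFTR-F508del with the halide-sensitive YFP; corrector assay measuring rescue of mutant channel to the surface after 24 h compound exposure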
# INS-1E GSIS act: GLuc luminescence reporter in INS-1E cells, primary screen for activators of glucose-dependent secretion of insulin. AID 743287. activation, % at 16.6 µM. 370,000 tested, 0.61% active. INS-1E GLuc reporter insulin secretion, 2-3 h;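 active means lowest replicate activation of at least 40%, so every replicate reaches that level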;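 further: 0% = median of neutral control wells and 100% = median of IBMX positive control wells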
# Active calls of the source: *; i = inactive; . = not tested or not shown; [ ] = dose if it differs, or a comment.
SMILES,MITF act,Wnt bcat act,HIV Env fusion,F508del corr,INS-1E GSIS act
CNC[C@@H]1OCCCC[C@H](C)Oc2ccc(N(C)C)cc2C(=O)N([C@@H](C)CO)C[C@H]1C,.,.,-5.0[16.7 µM],-1.3,.
C[C@@H]1CN([C@@H](C)CO)C(=O)Cc2cc(NS(=O)(=O)c3ccccc3)ccc2O[C@@H]1CN(C)Cc1ccc2c(c1)OCO2,.,.,.,-1.4,-2.5
COc1ccc(S(=O)(=O)Nc2ccc3c(c2)C(=O)N([C@@H](C)CO)C[C@H](C)[C@H](CN(C)C(=O)CCCN(C)C)OCCCC[C@H](C)O3)cc1,.,.,9.8[16.7 µM],0.6,1.4
C[C@H]1CCCCO[C@H](CN(C)Cc2ccc(Cl)c(Cl)c2)[C@@H](C)CN([C@@H](C)CO)C(=O)c2cc(NC(=O)Nc3ccccc3)ccc2O1,.,.,38.8[16.7 µM],-3.4,3.1
C[C@@H]1CN([C@@H](C)CO)C(=O)c2cc(NC(=O)Nc3ccccc3)ccc2O[C@@H]1CN(C)CC1CC1,.,.,-5.3[16.7 µM],-2.1,0.0
CO[C@H]1CN(C)C(=O)c2cc(NC(=O)NC(C)C)ccc2OC[C@H](C)N(C(=O)C2CCC2)C[C@@H]1C,.,.,-13.3[16.7 µM],-1.9,2.4
O=C([C@@H]1[C@@H](CO)[C@@H]2Cn3c(cccc3=O)[C@@H]2N1C(=O)CC1CC1)N1CCCCC1,.,.,.,-2.1,25.2
Cc1cc(C)c2c(n1)sc1c(=O)n(Cc3ccc(F)cc3)cnc12,.,0.7,-1.0,1.0,15.3
Cc1ccc(N2CC(O)(c3cccs3)[N+]3=C2CCCC3)cc1 (stereo unspecified),1.6,-0.7,-2.6,1.7,2.4
Nc1c(-c2cccc(Cl)c2)cnc2c(-c3ccccc3)cnn12,57.8,44.8*,-154.3,0.3,8.1
Cc1ccc(NC(=O)C2CCCN(C(=O)Nc3ccc(F)cc3)C2)cc1 (stereo unspecified),-8.2,-1.9,-4.8,1.4,-14.4
COc1cccc(S(=O)(=O)N(C)C[C@@H]2Oc3cc(C4=CCCC4)ccc3S(=O)(=O)N([C@@H](C)CO)C[C@H]2C)c1,.,.,24.9[16.7 µM],9.3*,42.6
Cn1c(=O)c2[nH]c(SCc3ccccn3)nc2n(C)c1=S,.,-0.2,2.0,1.5,181.0*
CN1/C(=C/C=C(C#N)C#N)C(C)(C)c2ccccc21,12.4,0.5,-14.1,-15.7,10.8
O=C(Cc1ccccn1)N[C@H]1CC[C@H](CCn2cc(-c3ccccc3)nn2)O[C@@H]1CO,.,.,-0.6[16.7 µM],-8.6,16.6
C[C@@H]1CCCCO[C@H](CN(C)C(=O)Nc2ccc(F)cc2)[C@H](C)CN([C@H](C)CO)C(=O)c2cc(NS(=O)(=O)c3ccccc3)ccc2O1,.,.,12.8[16.7 µM],1.9,3.1
O=C(Nc1cc2c3c(c1)CC(=O)N3CCC2)c1c(F)cccc1F,4.6,-0.1,-6.2,-3.1,-6.1
C=CCN1C(=O)/C(=C/C=C2/N(CC)c3ccc(S(=O)(=O)N(C)C)cc3N2CC)SC1=S,-5.9,-2.2,28.5,11.4*,-6.8
CCOC(=O)C1=C(c2ccccc2)NC(SCC(=O)Nc2cccc(C)c2)=C(C#N)C1c1ccco1 (stereo unspecified),2.4,-2.4,111.1*,.,-17.8
CCOC(=O)/C=C/[C@H]1CCc2cccc(Cl)c2O1,-17.9,-0.8,-21.4,-1.0,4.6
Cc1ccc2c(Cl)c(C(=O)Nc3cc(C)on3)sc2c1,53.3,42.2*,-264.3,.,.
C[C@H](CO)N1C[C@H](C)[C@@H](CN(C)C(=O)Nc2cccc3ccccc23)Oc2ccc(NC(=O)CCC(F)(F)F)cc2CC1=O,.,.,21.1[16.7 µM],0.1,-10.5
Cc1ccc(NC(=O)[C@@H]2CCCN2S(=O)(=O)c2ccccc2C(F)(F)F)cc1S(=O)(=O)N1CCOCC1,-2.5,.,57.3*,.,-12.8
COc1ccc(-c2cc(C(F)(F)F)nc(SCC(=O)NCc3cccs3)n2)cc1,8.6,.,56.4*,.,16.7
COC(=O)c1ccc(-c2cc3onc(-c4ccccc4)c3c(=O)n2C)cc1,38.5,30.7*,-4.7,-1.0,-3.5
SMILES,MITF act,Wnt bcat act,HIV Env fusion,F508del corr,INS-1E GSIS act
COc1ccc(-c2cc3nc(C)n(N)c(=O)c3s2)cc1,.,-11.1,84.0*,-2.5,-6.7
C[C@H]1CN([C@@H](C)CO)S(=O)(=O)c2ccc(C#CCN(C)C)cc2O[C@H]1CN(C)C,.,.,-3.4[16.7 µM],-0.6,7.2
COCCCNC(=O)c1sc2ncnc(N3CCc4ccccc4C3)c2c1C,-4.2,.,78.4*,.,13.1
CC(C)NC(=O)N(C)C[C@H]1Oc2ccc(NC(=O)Cn3cnnn3)cc2C(=O)N([C@@H](C)CO)C[C@H]1C,.,.,-11.3[16.7 µM],1.4,24.4
Nc1c(-c2ccc(Cl)cc2)cnc2c(-c3ccc(F)cc3)cnn12,111.2*,45.6*,-361.3,-1.1,5.3
CCCCCCOC(=O)c1ccccc1NC(=O)/C=C/C(=O)O,.,34.1*,-47.1,.,.
Cc1ccc(C(CCNC(C)c2cccs2)c2ccco2)cc1 (stereo unspecified),-4.1,-4.0,65.8*,0.4,.
CC1Sc2ccc(C(=O)Nc3ccccc3OC(F)F)cc2NC1=O (stereo unspecified),62.3,34.9*,-20.5,-2.6,12.9
O=C(C[C@H]1C=C[C@@H](NC(=O)Cc2cccnc2)[C@@H](CO)O1)Nc1ccccc1,.,.,10.5[16.7 µM],-1.0,3.4
Cc1cc(NC(=O)COc2ccc(C)c(C)c2)no1,90.1*,7.6,-26.9,-3.4,11.7
CN(Cc1ccccc1)c1nc2c(c(=O)[nH]c(=O)n2C)n1Cc1ccccc1F,-4.2,14.3,11.5,4.5,38.9
Cc1cc(NC(=O)COC(=O)CCS(=O)(=O)c2ccc(C)c(C)c2)no1,9.7,-2.2,4.0,-0.4,8.5
N#Cc1cc2c(nc1SCC1COc3ccccc3O1)CCC2 (stereo unspecified),110.5*,.,.,.,.
O=C(CCC(=O)N1CCN(S(=O)(=O)c2ccc3ccccc3c2)CC1)Nc1cc(Cl)cc(Cl)c1,-30.5,-4.1,85.0*,1.6,-31.1
C=CCOC(=O)C1=C(C)NC(SCC(=O)Nc2nccs2)=C(C#N)C1c1ccc(Cl)cc1 (stereo unspecified),1.3,-17.8,103.0*,.,-23.5
Cc1cc(NC(=O)COC(=O)CCS(=O)(=O)c2cc(Cl)ccc2Cl)no1,0.2,-1.1,-1.9,0.6,40.6*
CCCCc1c(Cc2cccc(F)c2)ncn1CCc1ccccc1OC,.,-6.5,32.8,0.8,123.5*
COc1ccnc(N2CCN(c3ccc(Cl)cc3)CC2)c1C#N,9.8,2.8,.,0.1,-25.2
Nc1ccc(O)cc1C(=O)OCC(=O)c1ccc(C2CCCCC2)cc1,12.5,-27.2,83.8*,.,7.9
CC(C)NC(=O)N(C)C[C@H]1OCCCC[C@@H](C)Oc2ccc(NS(=O)(=O)c3ccc(Cl)cc3)cc2C(=O)N([C@H](C)CO)C[C@H]1C,.,.,-58.9[16.7 µM],-1.7,-28.6
COc1cccc(CNc2nc3cc(-c4ccc(OC)c(OC)c4)sc3c(=O)n2C)c1,.,-3.0,59.6*,1.5,-4.4
C[C@@H]1CN([C@@H](C)CO)C(=O)c2cccc(NC(=O)Nc3ccc(C(F)(F)F)cc3)c2O[C@H]1CN(C)Cc1ccc(Oc2ccccc2)cc1,.,.,69.1*[16.7 µM],-1.3,1.6
COc1ccccc1CNC(=O)C[C@@H]1C=C[C@H](NC(=O)CN(C)C)[C@H](CO)O1,.,.,.,-0.6,5.4
C=CCn1c(SCC(=O)N2CCOCC2)nc2c([nH]c3ccccc32)c1=O,-12.0,10.9,-13.7,1.9,43.2*
